# According to PubChem BioAssay (NCATS):
# Inconclusive results are not listed. Entries that show only a call come without a potency. Active and inactive are the calls of the source. Unless noted, calls follow the shape of the dose curve; as a rule, active = well fitted inhibition curve with a large enough effect; inconclusive = small, poorly fitted or top-dose-only effect; inactive = no such curve, though single readings can be large or run the other way.
# Experiment: High-throughput drug toxicity screening in the BPDCN cell line Gen2.2 (AID 1224824; call rule not given here;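 also: cells exposed to compounds for 48 h before reading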)
# Settings: Gen2.2 BPDCN cells; at 45.8 µM (top of the series)
# Outline: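 CellTiter-Glo luminescence read after 48 h compound exposure at 37 C defines viability; percent activity set with DMSO as 100% and bortezomib (9.2 uM final) as 0%. 500 exponentially growing cells per well, RPMI plus 10% FBS.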
row,Structure (SMILES),"cell viability, % of control (lower = more cytotoxic) [%]"
1,CC(O)=C(C#N)C(=O)Nc1cc(Br)ccc1Br,79.3
2,O=S(=O)(CC1CS1)c1ccc(Oc2ccccc2)cc1 (stereo not drawn),3.87
3,Cc1c(C(=O)c2cccc3ccccc23)c2cccc3c2n1[C@H](CN1CCOCC1)CO3,17.7
4,O=C(Nc1ccncc1)C(=O)c1cn(Cc2ccc(Cl)cc2)c2ccccc12,73.9
5,CN1[C@H]2CC(O)C[C@H]1[C@H]1O[C@H]12 (stereo partly drawn),21.9

# Experiment: High-throughput drug toxicity screening in the BPDCN cell line Cal-1 (AID 1224825; call rule not given here)
# Settings: Cal-1 BPDCN cell viability, qHTS; at 45.8 µM (top of the series)
# Outline: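 Exponentially growing Cal-1 cells, 500 per well in phenol red-free RPMI with 10% FBS, were exposed to compounds for 48 h at 37 °C, 5% CO2. Viability was read by CellTiter-Glo luminescence and normalised to DMSO (100%) and 9.2 uM bortezomib (0%).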
row,Structure (SMILES),viability (% of control) [%]
1,CC(O)=C(C#N)C(=O)Nc1cc(Br)ccc1Br,103
2,O=S(=O)(CC1CS1)c1ccc(Oc2ccccc2)cc1 (stereo not drawn),3.02
3,Cc1c(C(=O)c2cccc3ccccc23)c2cccc3c2n1[C@H](CN1CCOCC1)CO3,40
4,O=C(Nc1ccncc1)C(=O)c1cn(Cc2ccc(Cl)cc2)c2ccccc12,16.2
5,CN1[C@H]2CC(O)C[C@H]1[C@H]1O[C@H]12 (stereo partly drawn),52.9

# Experiment: qHTS assay for measurement of the activity of small molecule inhibitors on Zika virus induced Caspase-3 activity in human iPSC derived neural progenitor cells (hNPCs) (AID 1224857); also: nearly all actives have a fitted effect of over 65% in size
# Settings: hNPCs ZIKV-induced caspase-3/7, Caspase-Glo luminescence, 6 h; series mostly up to 45.7 µM
# Outline: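 Zika virus (2 FFU/cell) infection of human iPSC-derived NPCs, 6 h, following 1 h compound preincubation. Read-out: Caspase-Glo 3/7 luminescence.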
row,Structure (SMILES),Potency
1,CCCN1CCO[C@@H]2c3cc(O)ccc3OC[C@H]21,inactive
2,NCc1cc(=O)[nH]o1,inactive
3,O=[N+]([O-])c1cc([N+](=O)[O-])c2ccccc2c1,inactive
4,O=C(O)c1cc(Oc2ccc(C(F)(F)F)cc2Cl)ccc1[N+](=O)[O-],inactive
5,O=C(O)CC[N+](=O)[O-],inactive
6,NCCc1c[nH]c2ccc(O)cc12,inactive
7,O=C(O)Cc1cnc[nH]1,inactive
8,Fc1cc(Br)ccc1CBr,inactive
9,c1cc2ccc3cccc4ccc(c1)c2c34,inactive
10,CC(C)Oc1cccc(NC(=O)c2ccccc2C(F)(F)F)c1,inactive
11,NC(CCP(=O)(O)O)C(=O)O (stereo not drawn),inactive
12,O=C(O)[C@@H]1CCN1,inactive
13,C[N+]1(C)C2CC(OC(=O)[C@H](CO)c3ccccc3)CC1C1OC12 (stereo partly drawn),inactive
14,O=S(=O)(O)C(F)(F)C(F)(F)C(F)(F)C(F)(F)C(F)(F)C(F)(F)C(F)(F)C(F)(F)F,inactive
15,CCCCCCCCc1ccc(O)cc1,inactive
16,CCC(=O)O[C@@H]1C=C2CCC3C(CCC4(C)C3CC[C@@H]4OC(=O)CC)C2CC1 (stereo partly drawn),inactive

row,Structure (SMILES),Potency
1,Clc1ccc(C(c2ccc(Cl)cc2)n2cc[n+](CC(OCc3ccc(Cl)cc3Cl)c3ccc(Cl)cc3Cl)c2)cc1 (stereo not drawn),inactive
2,OCCCBr,inactive
3,CC(C)Oc1cccnc1N(C)C1CCN(Cc2ccccc2)CC1,inactive
4,CCO/N=C(\CC)C1=C(O)CC(c2c(C)cc(C)cc2C)CC1=O (stereo not drawn),inactive
5,C=CCN1CC[C@]23CCCCC2[C@H]1Cc1ccc(O)cc13 (stereo partly drawn),inactive
6,CC(C)(C)NC[C@H](O)c1ccc(O)cc1Cl,inactive
7,CCOP(=O)(NC(C)C)Oc1ccc(SC)c(C)c1 (stereo not drawn),inactive
8,Nc1c(Cl)c(Cl)c(Cl)c(Cl)c1Cl,inactive
9,CO/C=C(/C(=O)OC)c1ccccc1Oc1cc(Oc2ccccc2C#N)ncn1,inactive
10,c1ccc2sc(C3(N4CCCCC4)CCCCC3)cc2c1,inactive
11,C=CCC1=C(C)C(OC(=O)C2C(C=C(C)C)C2(C)C)CC1=O (stereo not drawn),inactive
12,CC(=O)[C@H]1CCC2C3CC[C@H]4C[C@H](O)CC[C@]4(C)C3CC[C@@]21C (stereo partly drawn),inactive
13,Oc1ccc2c3c1O[C@H]1[C@@H](O)C=C[C@H]4[C@@H](C2)NCC[C@@]341,inactive
14,CC(C)[C@H]1CN[C@H](C(=O)O)[C@H]1CC(=O)O,inactive
15,NC(CP(=O)(O)O)C(=O)O (stereo not drawn),inactive
16,CC[C@@H]1C(=O)OC[C@@H]1Cc1cncn1C,inactive

# Experiment: qHTS assay for measurement of the activity of small molecule inhibitors on Zika virus induced Caspase-3 activity in human astrocytoma cells (AID 1224859)
# Settings: SNB-19 ZIKV-induced caspase-3/7, luminescence, 6 h; series mostly up to 45.7 µM
# Outline: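 Caspase activation in ZIKV-infected SNB-19 cells (2 FFU/cell, 6 h) measured by Caspase-Glo 3/7 luminescence after 30 min RT; compound pre-incubated 1 h; normalised to uninfected and infected controls.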
row,Structure (SMILES),Potency
1,CCCN1CCO[C@@H]2c3cc(O)ccc3OC[C@H]21,inactive
2,NCc1cc(=O)[nH]o1,inactive
3,O=C(O)c1cc(Oc2ccc(C(F)(F)F)cc2Cl)ccc1[N+](=O)[O-],inactive
4,O=C(O)CC[N+](=O)[O-],inactive
5,NCCc1c[nH]c2ccc(O)cc12,inactive
6,O=C(O)Cc1cnc[nH]1,inactive
7,c1cc2ccc3cccc4ccc(c1)c2c34,inactive
8,CC(O)=C(C#N)C(=O)Nc1cc(Br)ccc1Br,inactive
9,O=S(=O)(O)C(F)(F)C(F)(F)C(F)(F)C(F)(F)C(F)(F)C(F)(F)C(F)(F)C(F)(F)F,inactive
10,O=S(=O)(CC1CS1)c1ccc(Oc2ccccc2)cc1 (stereo not drawn),inactive
11,Cc1c(C(=O)c2cccc3ccccc23)c2cccc3c2n1[C@H](CN1CCOCC1)CO3,inactive
12,OCCCBr,inactive
13,CC(C)Oc1cccnc1N(C)C1CCN(Cc2ccccc2)CC1,inactive
14,CC(=O)[C@H]1CCC2C3CC[C@H]4C[C@H](O)CC[C@]4(C)C3CC[C@@]21C (stereo partly drawn),inactive

# Experiment: qHTS Screen of the MIPE 4.0 Collection Against Ewings Sarcoma (TC71) (AID 1259253); also: potency is read from the fitted curve at half-maximal effect; nearly all actives have a fitted effect of over 40% in size
# Settings: TC71 Ewing sarcoma viability, CellTiter-Glo, 48 h; series mostly up to 45.8 µM
# Outline: (§1)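 Measured: ATP luminescence (CellTiter-Glo) 10 min after reagent addition, following 48 h drug treatment. Relative luciferase units converted to percent activity, with no-cell wells as full and DMSO wells as zero inhibition.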
row,Structure (SMILES),Potency
1,Cc1c(C(=O)c2cccc3ccccc23)c2cccc3c2n1[C@H](CN1CCOCC1)CO3,26.4 µM (active)
2,O=C(Nc1ccncc1)C(=O)c1cn(Cc2ccc(Cl)cc2)c2ccccc12,0.132 µM (active)
3,CN1[C@H]2CC(O)C[C@H]1[C@H]1O[C@H]12 (stereo partly drawn),26.4 µM (active)

# Experiment: qHTS Screen of the MIPE 4.0 Collection Against Ewings Sarcoma (EW8) (AID 1259255); also: potency is read from the fitted curve at half-maximal effect; nearly all actives have a fitted effect of over 35% in size
# Settings: EW8 Ewing sarcoma viability, CellTiter-Glo, 48 h; series mostly up to 45.8 µM
# Outline: as §1
row,Structure (SMILES),Potency
1,O=S(=O)(CC1CS1)c1ccc(Oc2ccccc2)cc1 (stereo not drawn),20.9 µM (active)
2,Cc1c(C(=O)c2cccc3ccccc23)c2cccc3c2n1[C@H](CN1CCOCC1)CO3,26.4 µM (active)
3,O=C(Nc1ccncc1)C(=O)c1cn(Cc2ccc(Cl)cc2)c2ccccc12,0.0935 µM (active)
4,CN1[C@H]2CC(O)C[C@H]1[C@H]1O[C@H]12 (stereo partly drawn),23.5 µM (active)
